HPGD block: HPGD (human) dehydrogenase inhibition. P15428. purified HPGD, NADH fluorescence kinetic, PGE2 substrate. Potency, µM, for the others: top-dose activity change, negative = inhibition, hits mostly inhibitors. actives 4.3% (n = 150,000). AID 894; active = well fitted inhibition curve with a large enough effect, not every such curve was filed as active; inconclusive = small, poorly fitted or top-dose-only effect, or another doubt; inactive = no such curve, though single readings can be large or run the other way; also: % is scaled to controls: 0 for no effect and ±100 for the full control effect
Target sequence (P15428 whole entry, looked up): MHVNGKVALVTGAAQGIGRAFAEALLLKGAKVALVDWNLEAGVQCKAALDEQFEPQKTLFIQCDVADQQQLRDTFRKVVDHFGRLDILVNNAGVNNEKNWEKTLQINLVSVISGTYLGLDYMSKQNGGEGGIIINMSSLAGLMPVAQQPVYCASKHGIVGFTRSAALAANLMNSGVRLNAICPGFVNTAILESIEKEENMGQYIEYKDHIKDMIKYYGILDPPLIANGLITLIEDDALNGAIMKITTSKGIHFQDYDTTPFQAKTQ
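NADH formation kinetics: reaction with 30 uM PGE2 and 1 mM NAD+ (final), 20 nM enzyme, Tris-HCl pH 8 with Tween 20, after 15 min compound preincubation at room temperature. Fluorescence change, last versus first of five reads.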
KinaseGlo FLuc: Kinase-Glo luciferase inhibition (counter-screen). Q27757. Kinase-Glo luciferase, ATP luminescence, 8 min. Potency, µM (titrated, usually from 38.3 µM), without a hit: top-dose activity change, negative = inhibition, actives largely listed as inhibitors. actives 0.28% (n = 200,000). AID 1379; also: % is scaled to controls: 0 for no effect and ±100 for the full control effect; nearly all actives have a fitted effect of over 60% in size
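Recombinant Kinase-Glo luciferase, 10 uM ATP (linear range), luciferin; imidazole pH 7.2 / KCl / MgCl2 / Tween / BSA buffer; 8 min RT; luminescence.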
LMNA splice mod: modulators of lamin A splicing | HeLa LMNA splicing GFP/RFP minigene ratio, 48 h | Potency, µM (top dose mostly 46.1 µM), for the others: at the highest dose ratio change, negative = inhibition, actives largely listed as inhibitors | actives 0.01% (n = 200,000); active = well fitted inhibition curve with a large enough effect in the signal ratio, with a control signal flat, not every such curve was filed as active; inconclusive = small, poorly fitted or top-dose-only effect, or effect the other way, or a change in a side signal; the % refers to the signal ratio; also: % is scaled to controls: 0 for no effect and ±100 for the full control effect
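Read-out is the ratio of GFP to DsRed2 object intensity, acquired by 488 nm laser-scanning cytometry on HeLa lamin A-EGFP minigene reporter cells. Compound incubation 48 hrs at 37 °C in Opti-MEM with 2% FBS; DMSO 0.5% final.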
HTT aggregate: reduces HttQ103-GFP aggregates in PC12 cells. AID 1688. Potency, µM (top dose mostly 46.1 µM), for inactives: top-dose activity change, negative = inhibition, hits mostly inhibitors. actives 1.1% (n = 220,000). PC12 HttQ103-GFP aggregates, Acumen cytometry, 40 h; also: % is scaled to controls: 0 for no effect and ±100 for the full control effect; nearly all actives have a fitted effect of over 60% in size
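Aggregates are detected as GFP objects 1–25 µm with signal 6 STDEV over background in lysates of induced PC12 cells. These carry Huntingtin exon 1 with 103 glutamines fused to GFP under an ecdysone promoter; compounds titrated.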
HTT cytoprotect: cytoprotection in Huntington HTT-Q103 PC12 cell model; actives 0.14% (n = 230,000); PC12 HTT-Q103 induced, cytoprotection, ATP luminescence, 40 h; Potency, µM (top dose mostly 56.4 µM), inactives show cytoprotection (ATP increase), usual class: activators; also: % of control where 0% means no effect; nearly all actives have a fitted effect of over 45% in size
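ATP quantification (ATPlite) reports survival of PC12 cells in which tebufenozide, 100 nM final, switches on Htt exon 1 with 103 glutamines linked to GFP; compounds are titrated.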
ALDH1A1 inh: ALDH1A1 (human) enzyme inhibition; Purified ALDH1A1, NADH fluorescence, propionaldehyde substrate; Potency, µM (top dose mostly 75.3 µM), for the others: at the highest dose activity, negative = inhibition, usual class: inhibitors; actives 7.3% (n = 220,000); active = well fitted inhibition curve with a large enough effect, not every such curve was filed as active; inconclusive = small, poorly fitted or top-dose-only effect, or another doubt; inactive = no such curve, though single readings can be large or run the other way;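 also: plate controls were no enzyme wells and a reference inhibitor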
Target sequence (P00352 whole entry, looked up): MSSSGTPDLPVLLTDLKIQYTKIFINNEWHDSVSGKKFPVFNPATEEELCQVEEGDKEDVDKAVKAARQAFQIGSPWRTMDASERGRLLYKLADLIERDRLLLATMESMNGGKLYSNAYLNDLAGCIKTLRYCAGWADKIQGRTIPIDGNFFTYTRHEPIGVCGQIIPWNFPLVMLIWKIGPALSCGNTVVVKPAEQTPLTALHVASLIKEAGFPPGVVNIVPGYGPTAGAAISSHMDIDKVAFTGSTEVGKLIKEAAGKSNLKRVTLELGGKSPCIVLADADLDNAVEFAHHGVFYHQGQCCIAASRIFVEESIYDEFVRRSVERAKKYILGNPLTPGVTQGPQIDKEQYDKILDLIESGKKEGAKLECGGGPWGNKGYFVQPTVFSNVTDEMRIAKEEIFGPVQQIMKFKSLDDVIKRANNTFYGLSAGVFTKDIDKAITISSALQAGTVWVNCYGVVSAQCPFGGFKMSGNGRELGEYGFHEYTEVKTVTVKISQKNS
An asterisk follows results filed as active; ? = inconclusive; nt = not tested or not shown; [ ] = another dose, or the depositor's remark. An excerpt weighted towards active compounds, which were near 9% of everything screened. Unless noted, calls follow the shape of the dose curve; as a rule, active = well fitted curve in the direction sought with a large enough effect; inconclusive = small, poorly fitted or top-dose-only effect, or another doubt; inactive = no such curve, though single readings can be large; an effect the other way counts as inactive or inconclusive. Potency is read from the fitted curve at half-maximal effect.

SMILES	HPGD block	KinaseGlo FLuc	LMNA splice mod	HTT aggregate	HTT cytoprotect	ALDH1A1 inh
O=C1CC(N2CCOCC2)C(=O)N1c1ccccc1Cl (configuration not stated)	-9%	-2%	-10%	11%	5%[10 µM]	?
CCNc1nc(NC(C)C)nc(N(C#N)CC(=O)OC)n1	nt	3%	nt	11%	-26%	?
C=CCSc1nnc(CSc2nc3sc4c(c3c(=O)[nH]2)CCCC4)n1-c1ccccc1	-26%	3%	?	-17%	12%	?
CCSc1nc2cc(OC)c(OC)cc2c(=O)n1CC	-13%	-4%	0%	-25%	-10%	8.9µM*
COCCNC(=O)Nc1ccc2c(c1)N(C)C(=O)CS2	-7%	5%	12%	18%[9.22 µM]	25%	22µM*
CCOc1ccccc1CN1CCN(Cc2nc3ccccc3s2)CC1CCO (configuration not stated)	nt	3%	nt	5%[9.22 µM]	1%[10 µM]	2%
CC(/C=N/n1c(-c2ccc(Cl)cc2)n[nH]c1=S)=C\c1ccco1	nt	nt	?	3%[9.22 µM]	3%[10 µM]	28µM*
Cc1ccc(S(=O)(=O)NCCCN2CCOCC2)cc1C	-7%	1%	-8%	9%	-6%[10 µM]	-10%
COc1ccc(N(CC(=O)Nc2ccccc2C(=O)NCc2ccco2)S(C)(=O)=O)cc1	-11%	-3%	6%	4%	-13%	11µM*
CN(C)/C=N/c1sc2c(c1C#N)CCCCC2	-24%	0%	?	23%	nt	4µM*
COc1ccc(C(=O)N2CC3(CC(c4cccc([N+](=O)[O-])c4)=NO3)C[C@H]2C(=O)NCC(N)=O)cc1 (some centres not stated)	?	3%	8%	-3%	4%	11µM*
FC(F)(F)c1cnc(-c2cnc(-c3ccncc3)nc2)c(Cl)c1	nt	2%	6%[9.22 µM]	?	-17%	18µM*
O=C(CNc1ccc2ccccc2c1)N/N=C/c1cc2ccccc2nc1Cl	-13%	5%	?	19%	nt	22µM*
CC(=O)c1ccc(NC(=S)NNC(=O)c2ccccc2[N+](=O)[O-])cc1	nt	7%	5%[46 µM]	-1%	-6%	?
CC(=O)c1sc(NC(=O)C2(F)C(F)(F)C(F)(F)C(F)(F)C(F)(F)C2(F)F)nc1C	-17%	1%	?	1.4µM*	-5%[0.074 µM]	-11%
CCOC(=O)c1cc2ccc(OC)c(OC)c2c(=O)s1	-19%	-2%	-1%	-2%	-5%	-2%
COC(=O)C1C(=O)N2CCCSC2=C(C#N)C1c1cccs1 (configuration not stated)	-7%	3%	4%	3%	-16%[10 µM]	6.3µM*
COc1ccc(C(=O)c2ccc(Cl)cc2)c2ccccc12	-7%	-2%	-17%	-25%	-4%[10 µM]	-6%
CCOC(=O)C1=C(CC)Nc2ccccc2N=C1NC(=O)c1ccc(S(=O)(=O)N2CCOCC2)cc1	nt	0%	nt	-12%	-14%	14µM*
COc1ccc(Nc2oc(COc3ccc(Cl)cc3)nc2C#N)cc1	28µM*	-1%	0%	?	-23%	-6%
CCOc1ccc(OCCCN(C)C)cc1	-7%	19%	5%	-2%	-4%	14µM*
O=C(c1ccco1)[C@@H]1[C@@H]2C(=O)N(c3ccc(Br)cc3)C(=O)[C@@H]2C2c3ccccc3C=CN21 (some centres not stated)	?	0%	10%	6%	-15%	11µM*
c1ccc(Cn2nnc(-c3ccccc3)n2)cc1	-19%	-1%	-4%	7%	15%[10 µM]	11%
CCN1C(=O)/C(=C\c2ccc(-c3ccc([N+](=O)[O-])cc3OC)o2)SC1=Nc1cccc(C(=O)O)c1	nt	-9%	?	1%	nt	0.63µM*
CC1=NN(c2nc3ccccc3[nH]2)C(=O)/C1=C/N(C)C	nt	1.6µM*	?	-19%	-267%	-7%
SMILES	HPGD block	KinaseGlo FLuc	LMNA splice mod	HTT aggregate	HTT cytoprotect	ALDH1A1 inh
O=C1c2cccnc2C(=O)N1Cc1ccc(Cl)cc1	-11%	-2%	-1%	11%	13%	-13%
C/C(=N\NC(=O)c1cc(C(C)C)[nH]n1)c1ccco1	22µM*	8.9µM*	?	0%	-44%[10 µM]	3%
Cc1nn(-c2ccccc2Cl)c(Cl)c1/C=C(\C#N)C(N)=O	-11%	0%	4%	19%	-13%[10 µM]	4%
COc1ccc(CCN=CC2=C(O)CC(C)(C)CC2=O)cc1	-9%	-4%	?	-3%	-11%	?
CN1/C(=C/C=N/NC(=O)c2ccc([N+](=O)[O-])cc2)C(C)(C)c2ccccc21	-18%	-11%	-2%	?	nt	-8%
CCn1ncc(Br)c1C(=O)Nc1nccs1	25µM*	2%	-12%	-16%	-1%[10 µM]	-14%
COc1ccc(Cn2c(O)cc(=O)[nH]c2=O)cc1	-27%	2%	-5%	20%	-16%[10 µM]	?
COc1cc(OC)cc(-c2cc3nc(C)c(CCC(=O)NC(C)CCc4ccco4)c(C)n3n2)c1 (configuration not stated)	?	1%	?	-2%	-18%	?
Cc1ccc[n+](CC(=O)Nc2nc3ccccc3s2)c1	nt	0%	nt	nt	nt	14µM*
COc1ccc(CNC(=O)CCC(=O)N2CC3CCCN3c3ccccc32)c(OC)c1 (configuration not stated)	nt	nt	-19%[46 µM]	nt	nt	nt
Cc1cc(=O)oc2c3c(ccc12)OC/C3=N/N	nt	nt	nt	-3%[9.22 µM]	8%[10 µM]	nt
Cc1ccc(NC(=O)NC2=N/C(=C(/C#N)C(=O)N3CCCC3)c3ccccc32)cc1	-21%	-2%	10%	0%	-11%[10 µM]	0.63µM*
O=C(Cn1cnc2c(cnn2-c2ccccc2)c1=O)c1ccc(Cl)cc1	-12%	-1%	-15%	-24%	-2%[10 µM]	9%
Cc1cc(NC(=O)C(C)C)ncc1NC(=O)CCc1ccccc1	5%	2%	-14%	3%	-4%	5%
O=C(/C=N/O)NCCCn1ccnc1	nt	nt	-7%	8%	10%	?
O=c1c(O)c(-c2cccc(O)c2)oc2ccccc12	28µM*	0%	nt	nt	29%[1.9 µM]	?
CC1(CC(=O)Nc2ccccc2)NC(=S)N(c2ccccc2)N1 (configuration not stated)	nt	4%	2%[46 µM]	1%	4%[10 µM]	11µM*
O=C(C1CCCO1)N1CCN(S(=O)(=O)c2ccccc2)CC1 (configuration not stated)	-4%	3%	-5%	12%	16%[10 µM]	4%
O=C(CCCOc1ccc(Cl)cc1)N1CCCCC1	1.6µM*	4%	2%	-18%	-6%	-16%
CC(=O)Nc1c(C(=O)N2CCOCC2)sc2nc3c(cc12)COC(C)(C)C3	-21%	-1%	-7%	9%	-18%[0.074 µM]	?
O=[N+]([O-])c1ccc(S(=O)(=O)Cc2ccccc2)c2nonc12	3.2µM*	-6%[7.66 µM]	nt	nt	7%[10 µM]	1.8µM*

From PubChem
